Measurements: PubChem BioAssay
Activity calls are given as the source filed them. The rule behind the calls is not given here.

target: Protein kinase 7 (PK7), Plasmodium falciparum 3D7 (PF3D7_0213400) (UniProt Q7YTF7); test: inhibition of Plasmodium PK7 catalytic activity – biochemical, TCAMS antimalarial set, Kinase-Glo luminescence (AID 1159587); conditions: recombinant PfPK7, Kinase-Glo ATP depletion luminescence
Sequence (Q7YTF7 1-343): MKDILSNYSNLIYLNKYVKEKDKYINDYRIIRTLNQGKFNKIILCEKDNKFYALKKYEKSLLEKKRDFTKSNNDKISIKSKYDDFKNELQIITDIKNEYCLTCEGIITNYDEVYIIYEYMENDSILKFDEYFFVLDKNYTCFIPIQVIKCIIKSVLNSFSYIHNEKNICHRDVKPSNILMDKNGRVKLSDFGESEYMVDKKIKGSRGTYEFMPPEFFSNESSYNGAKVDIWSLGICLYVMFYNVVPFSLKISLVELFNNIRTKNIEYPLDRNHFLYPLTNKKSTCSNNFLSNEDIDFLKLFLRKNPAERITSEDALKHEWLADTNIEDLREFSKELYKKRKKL

outcome, inactive:
Cc1nc(-c2nc(NCc3ccncc3)ncc2-c2ccsc2)sc1C, CN(Cc1ccccc1)C1CCN(c2cc(NC(=O)c3cccc(F)c3)ccn2)CC1, FC(F)(F)c1ccc2nc(-c3ccc(-c4cccc(CN5CCC(CCN6CCCCC6)CC5)c4)cc3)[nH]c2c1, COCCCNC(=O)C1CCN(C(c2ccc(Cl)cc2)c2ccc(Cl)cc2)CC1, NOCCCOc1ccccc1, Cc1ccc(-c2ccc(NC(=O)N3CCc4cc(Br)c(N5CCN(C)CC5)cc43)cc2)cn1, CCC(C)(C)c1ccc(OCCCC(=O)Nc2ccc(Cl)c([N+](=O)[O-])c2)c(C(C)(C)CC)c1, C=C(C)C1CC=C(CN2CCC(N3CCc4cc(NC(=O)c5cc(C)on5)ccc43)C2)CC1 (centres undefined), NC(=O)c1ccsc1NC(=O)CNC(c1ccc(F)cc1)c1cccs1 (centres undefined), COc1ccc(NC(=O)Nc2ccc(-c3ccncc3)c(C(F)(F)F)c2)cc1N1CCN(C)CC1, Nc1nc(N)c2c(CCc3ccc(Cl)c(Cl)c3)cccc2n1, CC(C)(C)c1ccc(CNCC(C)(C)c2nc(-c3ccc(Cl)c(O)c3)c(-c3ccnc(N)n3)[nH]2)cc1, COc1ccc(Nc2nccc(-c3ccc(NC(=O)c4cc5cc(F)ccc5[nH]4)cc3)n2)cc1, CC(C)N(Cc1ccc(-c2ccc(C(F)(F)F)cc2)cc1)C(=O)Cn1c(CCc2cccc(F)c2F)cc(=O)c2ccc(CCCN3CCCCC3)cc21, O=C(Nc1cccc(CN2CCCN(Cc3ccc(O)cc3)CC2)c1)c1cc2ccccc2s1, O=C(Nc1ccc(OC2CCN(Cc3ccccc3)CC2)c(Cl)c1)c1ccc(F)cc1, CCN(CC)CCNc1ccnc2[nH]c3ccc(I)cc3c12, CN(C)c1nc2cc(-n3cnc4cc(-c5ccc(Cl)cc5)sc4c3=O)ccc2n1CCCN1CCCC1, Cc1[nH]c2ccccc2c(=O)c1Br, O=C(/C=C/c1ccc(Cl)c(Cl)c1)NCCCCCCN1CCN(C(=O)Nc2cccc(Cl)c2)CC1, Cc1cccc2[nH]c(-c3ccc(-c4cccc(CN5CCN(c6ccncc6)CC5)c4)cc3)nc12, CCCCc1cc(N2CCC(NC(C)=O)C2)nc(Nc2ccc(C)cc2)n1 (centres undefined), CCOC(=O)CNC(=O)N(CCN(Cc1ccccc1)C(=O)NCC(=O)OCC)Cc1ccccc1, Cc1cccc2[nH]c(-c3cc(-c4cccc(Cl)c4)cnc3N)nc12, c1ccc(-c2ccc(-c3csc(Nc4ccncc4)n3)cc2)cc1, CC(C)N(CCOc1ccc2c(c1)N(C(=O)Nc1ccc(Cl)c(Cl)c1)CC2)C(C)C, Cn1c(/C=C/C(=O)NC2CCC(CCN3CCc4ccc(C#N)cc4CC3)CC2)cc2ccccc21 (centres undefined), Cc1ccc(NC(=O)c2ccc3ncccc3c2)cc1OC1CCN(Cc2ccc(F)cc2)C1 (centres undefined), CCc1nc(N)nc(N)c1-c1ccc(F)cc1, Cc1cc(NCCC(=O)NCCOc2ccccc2)nc(NCCOc2ccccc2)n1, CCNc1cc(C)nc(Nc2ccccc2)n1, Cc1cc(N(C)CCCN2CCCCC2)nc(Nc2ccc(Cl)cc2)n1, CC(C)(C)Oc1ccc(CC2NC3(C(=O)N(Cc4ccc(C(C)(C)C)cc4)c4ccccc43)C3C(=O)N(c4ccc(Br)cc4)C(=O)C23)cc1 (centres undefined), Cc1ccc2[nH]c(C3CCCNC3)c(-c3ccncc3)c2c1 (centres undefined), Cn1nc(-c2cccc(CNC3CCc4ccccc43)c2)c2cnc(NCCCN3CCCC3)nc21 (centres undefined), Cc1ccc2c(c1)c(-c1ccccc1)c(-c1ccccc1)n2CC(O)CN1CCN(CC=Cc2ccccc2)CC1 (centres undefined), O=C(CCN1CCCCC1)Nc1ccc(Nc2nccc(NCC(O)c3ccccc3)n2)cc1 (centres undefined), CCc1ccc(N2C(=O)C3C(Cc4ccc(OC(C)(C)C)cc4)NC4(C(=O)N(Cc5ccccc5)c5ccc(F)cc54)C3C2=O)cc1 (centres undefined), CCC[C@@H]([C@@H](CC1CCCCC1)C(=O)N[C@H](C(=O)Nc1nccs1)[C@H](C)O)N(O)C=O
